# Data published in PubChem BioAssay (Tox21).
# Records with an inconclusive call do not appear. Active and inactive are the calls of the source. Unless noted, calls follow the shape of the dose curve; as a rule, active = well fitted curve in the direction sought with a large enough effect in the repeat runs; inconclusive = weak or mixed curves; inactive = no such curve, though single readings can be large; an effect the other way counts as inactive or inconclusive.
# Biological target: Aryl hydrocarbon receptor (Homo sapiens) (UniProt P35869)
# Sequence (P35869 whole entry, looked up): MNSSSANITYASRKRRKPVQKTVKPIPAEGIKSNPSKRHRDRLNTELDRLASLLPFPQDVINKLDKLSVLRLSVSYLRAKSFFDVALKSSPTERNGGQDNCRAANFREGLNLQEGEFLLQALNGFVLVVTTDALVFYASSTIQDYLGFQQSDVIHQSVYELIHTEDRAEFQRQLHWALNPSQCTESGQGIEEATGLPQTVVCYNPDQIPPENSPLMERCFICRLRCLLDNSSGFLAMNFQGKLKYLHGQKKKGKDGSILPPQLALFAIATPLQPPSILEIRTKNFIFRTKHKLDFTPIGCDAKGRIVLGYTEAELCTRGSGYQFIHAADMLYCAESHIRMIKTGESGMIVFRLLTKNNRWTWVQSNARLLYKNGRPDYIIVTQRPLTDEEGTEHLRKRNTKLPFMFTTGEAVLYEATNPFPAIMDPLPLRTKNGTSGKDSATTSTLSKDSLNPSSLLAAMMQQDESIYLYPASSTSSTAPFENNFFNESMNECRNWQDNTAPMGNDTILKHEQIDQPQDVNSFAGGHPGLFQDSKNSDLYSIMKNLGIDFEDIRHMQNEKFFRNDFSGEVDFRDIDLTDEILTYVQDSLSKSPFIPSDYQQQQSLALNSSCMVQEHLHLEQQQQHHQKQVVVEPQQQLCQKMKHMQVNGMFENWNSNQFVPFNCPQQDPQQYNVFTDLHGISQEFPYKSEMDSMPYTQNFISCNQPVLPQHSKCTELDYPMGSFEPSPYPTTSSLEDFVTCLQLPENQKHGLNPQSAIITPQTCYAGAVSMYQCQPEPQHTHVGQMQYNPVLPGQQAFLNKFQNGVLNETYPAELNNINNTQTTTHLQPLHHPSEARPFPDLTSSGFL
# Test: qHTS assay to identify small molecule that activate the aryl hydrocarbon receptor (AhR) signaling pathway (AID 743085); also: nearly all actives have a fitted effect of over 15% in size; also: potency is read from the fitted curve at half-maximal effect;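 as to activation: HG2L7.5c1 human HepG2 liver cells with stably integrated DRE-driven firefly reporter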
# Conditions: HepG2 AhR-luc (HG2L7.5c1), luciferase, 24 h; series mostly up to 70.3 µM; activation: at the top concentration
# Procedure, shortened: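 HepG2 cells (HG2L7.5c1) stably carrying a firefly luciferase reporter driven by 20 dioxin responsive elements were exposed to compound for 24 h at 37C after a 5 h settling period; luminescence rise (ONE-Glo) indicated activation.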
# % is scaled to controls: 0 for no effect and ±100 for the full control effect.
Compound,activation,Potency
CCOc1ccccc1OCCN[C@H](C)Cc1ccc(OC)c(S(N)(=O)=O)c1,8.43% (inactive),–
CC(CN1CC(=O)NC(=O)C1)N1CC(=O)NC(=O)C1 (stereo unspecified),-0.108% (inactive),–
C=COCCCCO,1.79% (inactive),–
O=C(O)/C=C(\CC(=O)O)C(=O)O,-3.97% (inactive),–
CC(=O)c1ccc2ccc3ccccc3c2c1,–,60.8 µM (active)
CCC(C)SSC(C)CC (stereo unspecified),3.47% (inactive),–
Cc1ccc(S(=O)(=O)NC(=O)NN2CC3CCCC3C2)cc1 (stereo unspecified),2.36% [at 32.5 µM] (inactive),–
O=C1CC2(CCCC2)CC(=O)N1CCNCC1COc2ccccc2O1 (stereo unspecified),0.0072% (inactive),–
CNCCc1ccccn1,-1.05% [at 32.5 µM] (inactive),–
CC[N+](C)(CC)CC,-0.582% (inactive),–
CC(C)(C)NCC(O)COc1cccc2c1CCC(=O)N2 (stereo unspecified),0.515% [at 32.5 µM] (inactive),–
c1coc(Cn2cccc2)c1,-1.26% (inactive),–
CCCCCCCCS(=O)(=O)O,-2.17% [at 95 µM] (inactive),–
C/C(=N\O)c1ccc(OCC(=O)N2CCCCC2)cc1,–,5.96 µM (active)
Clc1cc(Cl)c(Cl)c(Cl)c1Cl,6.59% (inactive),–
Cc1cc(C)c(C)c(C)c1,-0.278% (inactive),–
CC1(C)C(=O)C(C)(C)C1=O,-0.732% (inactive),–
Cc1ccc(Br)cc1,-0.863% (inactive),–
C=CCCCCCCCCOC(C)=O,-0.506% (inactive),–

Compound,activation,Potency
CSC(=O)c1cccc2nnsc12,3.25% (inactive),–
CN(C)c1ccncc1,-0.41% (inactive),–
C=CCN(CC=C)CC=C,-0.623% (inactive),–
CC(C)(O)CCCC1=CCC(C=O)CC1 (stereo unspecified),-1.61% [at 95 µM] (inactive),–
CC(=O)OC1CCC(C(C)(C)C)CC1 (stereo unspecified),-0.237% (inactive),–
CC/C=C\CCOC(=O)c1ccccc1,-0.255% (inactive),–
O=C(O)P(=O)(O)O,-0.0508% (inactive),–
COc1cnc(NS(=O)(=O)c2ccc(N)cc2)nc1,-0.0961% [at 32.5 µM] (inactive),–
CCCCCCCCCCCCCCCCN(C)C,-0.709% [at 8.47 µM] (inactive),–
CC[C@@]1(c2ccccc2)NC(=O)N(C)C1=O,-0.456% (inactive),–
Cc1cc(O)c(Cl)cc1C,1.86% (inactive),–
C[C@@H]1CC[C@@]2(OC1)O[C@H]1C[C@H]3[C@@H]4CC[C@H]5C[C@@H](O)CC[C@]5(C)[C@H]4CC(=O)[C@]3(C)[C@H]1[C@@H]2C,0.0151% [at 32.5 µM] (inactive),–
NS(=O)(=O)c1cc2c(cc1C(F)(F)F)NCNS2(=O)=O,-0.451% [at 32.5 µM] (inactive),–
CCN(CC)CC,-1.03% [at 95 µM] (inactive),–
COc1ccc2cc(CCC(C)=O)ccc2c1,–,3.2 µM (active)
CC(=O)OC/C=C(/C)CCC=C(C)C,-0.376% (inactive),–
CCCCN1C(=O)c2ccccc2C1=O,3.32% [at 95 µM] (inactive),–
CCC(C)(C)C,-1.19% [at 95 µM] (inactive),–
Cc1ccc2ccccc2n1,-0.97% (inactive),–

# System: not listed separately
# Test: qHTS assay to identify small molecule that activate the aryl hydrocarbon receptor (AhR) signaling pathway - cell viability counter screen (AID 743086);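 also: HepG2 liver cells carrying the AhR DRE luciferase reporter; nearly all actives have a fitted effect of over 45% in size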
# Conditions: HepG2-AhR-luc viability, CellTiter-Fluor, 24 h; series mostly up to 70.3 µM; viability change, negative = cytotoxic: at the top concentration
# Procedure, shortened: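 HepG2-AhR-luc (HG2L7.5c1) cells, 4000/well, treated 24 h at 37 C with compound; viability measured as CellTiter-Fluor fluorescence after 30 min in the same wells as the luciferase read.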
row,Compound,"viability change, negative = cytotoxic"
1,CCOc1ccccc1OCCN[C@H](C)Cc1ccc(OC)c(S(N)(=O)=O)c1,-6.06% (inactive)
2,CC(CN1CC(=O)NC(=O)C1)N1CC(=O)NC(=O)C1 (stereo unspecified),-4.28% (inactive)
3,C=COCCCCO,-8.97% (inactive)
4,O=C(O)/C=C(\CC(=O)O)C(=O)O,-18.1% (inactive)
5,CC(=O)c1ccc2ccc3ccccc3c2c1,11.9% (inactive)
6,CCC(C)SSC(C)CC (stereo unspecified),3.4% (inactive)
7,O=C1CC2(CCCC2)CC(=O)N1CCNCC1COc2ccccc2O1 (stereo unspecified),10.8% (inactive)
8,CNCCc1ccccn1,1.74% [at 32.5 µM] (inactive)
9,CC[N+](C)(CC)CC,1.62% (inactive)
10,c1coc(Cn2cccc2)c1,-2.55% (inactive)
11,CCCCCCCCS(=O)(=O)O,19% [at 95 µM] (inactive)
12,C/C(=N\O)c1ccc(OCC(=O)N2CCCCC2)cc1,6.05% (inactive)
13,Clc1cc(Cl)c(Cl)c(Cl)c1Cl,1.96% (inactive)
14,Cc1cc(C)c(C)c(C)c1,-3.46% (inactive)
15,CC1(C)C(=O)C(C)(C)C1=O,1.35% (inactive)
16,C=CCCCCCCCCOC(C)=O,-13.9% (inactive)
17,CN(C)c1ccncc1,18.4% (inactive)
18,C=CCN(CC=C)CC=C,14.4% (inactive)
19,CC(C)(O)CCCC1=CCC(C=O)CC1 (stereo unspecified),3.62% [at 95 µM] (inactive)
20,CC(=O)OC1CCC(C(C)(C)C)CC1 (stereo unspecified),-2.3% (inactive)
21,O=C(O)P(=O)(O)O,7.76% (inactive)
22,COc1cnc(NS(=O)(=O)c2ccc(N)cc2)nc1,13.5% [at 32.5 µM] (inactive)
23,CCCCCCCCCCCCCCCCN(C)C,-0.517% [at 8.47 µM] (inactive)
24,C[C@@H]1CC[C@@]2(OC1)O[C@H]1C[C@H]3[C@@H]4CC[C@H]5C[C@@H](O)CC[C@]5(C)[C@H]4CC(=O)[C@]3(C)[C@H]1[C@@H]2C,2.37% [at 32.5 µM] (inactive)
25,NS(=O)(=O)c1cc2c(cc1C(F)(F)F)NCNS2(=O)=O,-14.2% [at 32.5 µM] (inactive)
26,CCN(CC)CC,-0.785% [at 95 µM] (inactive)
27,COc1ccc2cc(CCC(C)=O)ccc2c1,8.67% [at 32.5 µM] (inactive)
28,CCCCN1C(=O)c2ccccc2C1=O,-12.4% [at 95 µM] (inactive)
29,CCC(C)(C)C,-2.42% [at 95 µM] (inactive)
30,Cc1ccc2ccccc2n1,0.357% (inactive)

# Biological target: Peroxisome proliferator-activated receptor gamma (Homo sapiens) (UniProt P37231)
# Sequence (P37231 whole entry, looked up): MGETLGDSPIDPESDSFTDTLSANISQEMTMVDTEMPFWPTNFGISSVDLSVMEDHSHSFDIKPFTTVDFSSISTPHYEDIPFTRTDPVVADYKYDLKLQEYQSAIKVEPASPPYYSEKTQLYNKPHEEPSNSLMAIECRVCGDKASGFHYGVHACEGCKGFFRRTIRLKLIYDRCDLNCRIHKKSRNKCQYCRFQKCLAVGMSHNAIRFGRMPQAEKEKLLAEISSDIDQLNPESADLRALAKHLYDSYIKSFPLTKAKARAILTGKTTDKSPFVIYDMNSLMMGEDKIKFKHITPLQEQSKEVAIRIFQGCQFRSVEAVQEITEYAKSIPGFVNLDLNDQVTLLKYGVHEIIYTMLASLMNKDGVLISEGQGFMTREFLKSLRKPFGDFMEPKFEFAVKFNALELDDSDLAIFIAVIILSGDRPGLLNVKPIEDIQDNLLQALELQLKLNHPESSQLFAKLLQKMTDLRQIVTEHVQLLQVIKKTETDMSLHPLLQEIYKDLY
# Test: qHTS assay to identify small molecule agonists of the peroxisome proliferator-activated receptor gamma (PPARg) signaling pathway (AID 743094; active = well fitted activation curve with a large enough effect in the signal ratio in the repeat runs, not every such curve was filed as active; the % refers to the signal ratio)
# Conditions: HEK293H PPARg-UAS-bla, beta-lactamase FRET ratio, 17 h; series mostly up to 57 µM; activation: at the top concentration
# Procedure, shortened: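 Reporter activation was scored by fluorescence of cleaved LiveBLAzer B/G substrate (1 h, room temperature) in PPARg-bla HEK293H cells previously treated 17 h at 37C with DMSO-dissolved compounds.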
row,Compound,activation
1,CC(CN1CC(=O)NC(=O)C1)N1CC(=O)NC(=O)C1 (stereo unspecified),-1.19% (inactive)
2,C=COCCCCO,-0.336% (inactive)
3,O=C(O)/C=C(\CC(=O)O)C(=O)O,-4.07% (inactive)
4,CCC(C)SSC(C)CC (stereo unspecified),5.17% (inactive)
5,Cc1ccc(S(=O)(=O)NC(=O)NN2CC3CCCC3C2)cc1 (stereo unspecified),0.0686% [at 26.2 µM] (inactive)
6,CC[N+](C)(CC)CC,0.692% (inactive)
7,CC(C)(C)NCC(O)COc1cccc2c1CCC(=O)N2 (stereo unspecified),-1.53% [at 26.2 µM] (inactive)
8,c1coc(Cn2cccc2)c1,0.533% (inactive)
9,C/C(=N\O)c1ccc(OCC(=O)N2CCCCC2)cc1,-4.14% (inactive)
10,Cc1cc(C)c(C)c(C)c1,-0.116% (inactive)
11,Cc1ccc(Br)cc1,0.473% (inactive)
12,C=CCCCCCCCCOC(C)=O,-1.65% (inactive)
13,CSC(=O)c1cccc2nnsc12,6.27% (inactive)
14,C=CCN(CC=C)CC=C,3.08% (inactive)
15,CC(C)(O)CCCC1=CCC(C=O)CC1 (stereo unspecified),-4.04% [at 78.9 µM] (inactive)
16,CC/C=C\CCOC(=O)c1ccccc1,-0.981% (inactive)
17,COc1cnc(NS(=O)(=O)c2ccc(N)cc2)nc1,-0.394% [at 26.2 µM] (inactive)
18,CC[C@@]1(c2ccccc2)NC(=O)N(C)C1=O,0.118% (inactive)
19,Cc1cc(O)c(Cl)cc1C,-0.736% (inactive)
20,NS(=O)(=O)c1cc2c(cc1C(F)(F)F)NCNS2(=O)=O,-3.23% [at 26.2 µM] (inactive)
21,CCN(CC)CC,-3.73% [at 78.9 µM] (inactive)
22,CC(=O)OC/C=C(/C)CCC=C(C)C,-2.73% (inactive)
23,CCC(C)(C)C,0.102% [at 78.9 µM] (inactive)
